# Laboratory results from article PMC5540273 (PLoS ONE, 2017).
# Key:
# Settings in all cases: concentration: 1 μM, replicates: in singlicate; n = 1
# LYN = test system: LYN
# LZK = test system: T1, LZK
# T1 construct: gene MAP3K13
# MAK = test system: MAK
# MAP3K15 = test system: MAP3K15
# MAP3K1 = test system: MAP3K1
# MAP3K2 = test system: MAP3K2
# MAP3K3 = test system: MAP3K3
# MAP3K4 = test system: MAP3K4
# MAP4K2 = test system: MAP4K2
# MAP4K3 = test system: MAP4K3
# MAP4K4 = test system: MAP4K4
# MAP4K5 = test system: MAP4K5
# MAPKAPK2 = test system: MAPKAPK2
# MAPKAPK5 = test system: MAPKAPK5
# MARK1 = test system: MARK1
# MARK2 = test system: MARK2
# MARK3 = test system: MARK3
# MARK4 = test system: MARK4
# MAST1 = test system: MAST1
# MEK1 = test system: T2, MEK1
# T2 construct: gene MAP2K1
# 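Further: KINOMEscan kinase panel screen.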
SMILES,%Inh (LYN),%Inh (LZK),%Inh (MAK),%Inh (MAP3K15),%Inh (MAP3K1),%Inh (MAP3K2),%Inh (MAP3K3),%Inh (MAP3K4),%Inh (MAP4K2),%Inh (MAP4K3),%Inh (MAP4K4),%Inh (MAP4K5),%Inh (MAPKAPK2),%Inh (MAPKAPK5),%Inh (MARK1),%Inh (MARK2),%Inh (MARK3),%Inh (MARK4),%Inh (MAST1),%Inh (MEK1)
Cc1cc(NCC(c2ccccc2)c2ccccc2)nc(NCc2ccc(C(F)(F)F)cc2)n1 [GW497681],0%,11%,17%,0%,0%,0%,0%,22%,0%,0%,0%,0%,0%,0%,0%,0%,0%,0%,0%,0%
C[C@@H]1CCCCN1c1cc(-c2ccc3c(N)n[nH]c3c2)nc(N)n1 [GSK2258759],0%,0%,22%,0%,0%,0%,0%,0%,0%,1%,0%,0%,4%,0%,0%,0%,0%,0%,0%,27%
Cc1cccc(-c2nc(-c3ccc(S(C)(=O)=O)cc3)sc2-c2ccnc(NCCc3ccccc3)c2)c1,5%,2%,0%,10%,0%,0%,0%,16%,15%,0%,0%,0%,0%,0%,0%,11%,0%,0%,0%,0%
CS(=O)(=O)c1ccc(-c2c(-c3ncn[nH]3)sc(N3CCOCC3)c2C#N)cc1,0%,0%,36%,0%,26%,6%,27%,2%,0%,0%,0%,0%,0%,0%,26%,10%,0%,24%,21%,2%
COc1cc2nccc(Nc3ccc(NC(=O)c4ccc(C)cc4)c(O)c3)c2cc1OC.Cl [GW440132],28%,0%,13%,13%,10%,9%,0%,2%,0%,8%,0%,3%,8%,0%,0%,0%,0%,14%,0%,8%
